High-throughput results deposited in PubChem BioAssay by National Center for Advancing Translational Sciences (NCATS).
TDP1 cell CPT: qHTS for Inhibitors of human tyrosyl-DNA phosphodiesterase 1 (TDP1): qHTS in cells in presence of CPT | chicken DT40 Tdp1-/-;hTDP1 cells + 20 nM CPT, ATP luminescence, 48 h | Potency, µM (top dose mostly 46.2 µM), hits mostly inhibitors | 12% of 420,000 active | AID 686979, 2013; further: nearly all actives have a fitted effect of over 55% in size
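Chicken DT40 Tdp1-/- cells stably complemented with human TDP1 were seeded at 400 cells/well in medium containing 20 nM camptothecin, exposed to pin-transferred compounds, and grown at 37 °C for at least 48 hr. Viability was read as ATP luminescence.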
HT1080-NT tox: qHTS for induction of synthetic lethality in tumor cells producing 2HG: qHTS for the HT-1080-NT fibrosarcoma cell line; HT-1080-NT fibrosarcoma viability, CellTiter-Glo ATP luminescence, 48 h; Potency, µM (doses to about 46.1 µM), most hits filed as cytotoxic; 1.6% of 360,000 active; AID 686970, 2013;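 further: NT is the 2HG producing partner of a matched IDH1 knockdown line; nearly all actives have a fitted effect of over 55% in size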
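750 cells/well, RPMI + 5% FBS; 2 h settle, compound pin-transfer, 48 h at 37 degrees C. CellTiter-Glo 10 min RT, luminescence. Normalized to DMSO and media-only wells.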
DT40 TDP1 no CPT: qHTS for Inhibitors of human tyrosyl-DNA phosphodiesterase 1 (TDP1): qHTS in cells in absence of CPT | DT40 Tdp1-/- hTDP1 cells, no CPT, ATP luminescence, 48 h | Potency, µM (series often up to 46.2 µM), usual class: inhibitors | 15% of 420,000 active; further: nearly all actives have a fitted effect of over 55% in size
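Chicken DT40 Tdp1-/- cells complemented with human TDP1, screened without camptothecin (DMSO vehicle only), 400 cells/well. Compounds pin-transferred, cells incubated at 37 °C for at least 48 hr. Growth read as ATP-dependent luminescence (CellTiter-Glo, 30 min at RT).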
HT1080 IDH1KD tx: qHTS for induction of synthetic lethality in tumor cells producing 2HG: qHTS for the HT-1080-IDH1KD cell line; 2% of 360,000 active; Potency, µM (doses to about 46.1 µM), actives largely listed as cytotoxic; HT-1080 IDH1 knockdown viability, ATP luminescence, 48 h
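CellTiter-Glo luminescence after 48 h compound exposure at 37 degrees C of IDH1-knockdown HT-1080 cells in 5% FBS RPMI. %Activity scaled between DMSO wells and cell-free media wells, with curves fitted and assigned curve classes.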
ELG1 DNA repair: qHTS screen for small molecules that inhibit ELG1-dependent DNA repair in human embryonic kidney (HEK293T) cells expressing luciferase-tagged ELG1. HEK293T ELG1-luciferase reporter, luminescence, 16 h; DNA damage induced by 5-fluorouridine. Potency, µM (series often up to 46.1 µM), actives largely listed as inhibitors. 2.3% of 330,000 active. AID 504467, 2011; further: nearly all actives have a fitted effect of over 55% in size
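Luminescence from the luciferase reporter, measured 30 min after ONE-Glo reagent at room temperature, was the read-out. Beforehand, 2,000 cells per well were exposed for 16 hr at 37 °C to 5-fluorouridine together with compound or vehicle.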
IL1B secr inh: qHTS for Inhibitors of Inflammasome Signaling: IL-1-beta AlphaLISA Primary Screen. THP-1 LPS/ATP IL-1B secretion, AlphaLISA, 16 h; hits give low values. activity change, % at 57.5 µM. AID 743279, 2014. 4.7% of 360,000 active; in the data active means activity change below about -50%; inconclusive means mostly about -30% to -49%
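THP-1 cells pretreated 1 hr with compounds (up to 57.5 uM final), then stimulated with LPS (250 ng/mL final) plus ATP (1.25 mM final); secreted IL-1B measured by AlphaLISA after 16 hr, decreased signal indicating inhibition.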
A number is an active result; . = inactive; ? = inconclusive; / = not tested or not shown; ! = not confirmed by another sample; [ ] = another dose, or the depositor's remark. Rows were chosen to be rich in hits. Some 19% of all compounds tested hit in one or more screens of this group. Unless noted, the call rests on the fitted dose curve; in most records, active means well fitted curve in the direction sought with a large enough effect; inconclusive means small, poorly fitted or top-dose-only effect, or another doubt; inactive means no such curve, though single readings can be large; an effect the other way counts as inactive or inconclusive.

SMILES	TDP1 cell CPT	HT1080-NT tox	DT40 TDP1 no CPT	HT1080 IDH1KD tx	ELG1 DNA repair	IL1B secr inh
CCOC(=O)c1c(-c2ccccc2)[nH]c2ccc(O)cc12	.	.	?	.	.	-55
COc1ccc(NC(=O)COc2ccc(/C=N/O)cc2OC)cc1	?	?	11.6µM	.	?	.
CS(=O)(=O)c1ncc(Cl)c(C(=O)Nc2ccc3ccccc3c2)n1	1µM	9.2µM	0.65µM	2.9µM	?	-99
CCn1c(-c2ccccc2F)nc2cc(NC(C)=O)cc(C(=O)N3CCNC(=O)C3CC(=O)OC)c21 (stereo not given)	.	/	.	/	/	/
CN(Cc1ccccc1)Cc1c(O)ccc2c(=O)c(-c3ccccc3)c(C(F)(F)F)oc12	.	/	.	/	/	/
CC(C)c1ccc(CNc2ccc([N+](=O)[O-])cn2)cc1	.	?	?	?	?	?
Cc1cccc2sc(NNC(=O)c3ccc(S(=O)(=O)N4CCCC(C)C4)cc3)nc12 (stereo not given)	4.1µM	?	3.7µM	21µM	?	.
CCOc1ccc(CN2CCC(C(=O)N3CCN(c4ccccc4F)CC3)CC2)cc1OC	.	.	.	.	.	.
Cc1ncc2c(c1CNC(=O)c1ccsc1)CCN(C(=O)c1c(F)cccc1Cl)C2	.[9.04 µM]	/	.	/	/	/
N#Cc1nc(-c2ccc(OCc3ccccc3)cc2)oc1N1CCC(C(N)=O)CC1	.	?	?	?	?	.
Cc1ccc(Sc2nnc(Cc3ccccc3)c3ccccc23)cc1	25.9µM	.[9.24 µM]	23.1µM	.	?	-89.0
CC1CCC2(CC1)NC(=O)N(CC(=O)Nc1ccc(N3CCCCC3)cc1)C2=O (stereo not given)	?	.	?	.	/	.
C(=C\c1ccco1)/C1=NN(c2ccccc2)C(c2ccco2)C1 (stereo not given)	?	.	23µM	.	?	.
CC(C)Cn1c(N)c(C(=O)CSc2ccc3c(c2)OCCO3)c(=O)n(C)c1=O	4.1µM	.	3.7µM	?	7.3µM	.
CNC(=O)COc1ccccc1C(=O)Nc1ccccc1	.	/	.	/	/	/
O=C(Nc1nc(-c2ccccn2)cs1)c1ccco1	5.2µM	?	1.6µM	.	?	.
CC(C)CCNC(=O)c1onc(CSc2ccc(F)cc2)c1C(=O)NCCC(C)C	?	.	?	.	.	.
O=C(c1ccc(Cl)cc1)N(Cc1cccs1)C1CCS(=O)(=O)C1 (stereo not given)	?	.	?	.	.	.
O=C(/C=C1\OCc2cc(OCc3ccccc3)ccc21)OCc1ccccc1	?	.	?	.	/	.
CC(=O)Nc1cccc(-c2ccnc3c2CC(C(=O)NCCc2ccccc2)O3)c1 (stereo not given)	4.6µM	?	2.9µM	?	/	.
C(=C\c1sc(Nc2ccccc2)n[n+]1-c1ccccc1)/c1ccccc1	5.2µM	.	8.2µM	.	/	-98
CCN(CC1CCCO1)C(=O)c1cc(COc2ccccc2SC)on1 (stereo not given)	16µM	.	21µM	.	.	.
CCC(Sc1ncnc2sc3c(c12)CCCC3)C(=O)OC(C)C (stereo not given)	18µM	/	?	/	/	/
COc1ccc(N2CCN(C(CNC(=O)C(C)(C)C)c3cccnc3)CC2)cc1 (stereo not given)	.	.	?	.	.	.
C[C@H](CO)N1C[C@H](C)[C@@H](CN(C)Cc2ccc(Cl)c(Cl)c2)Oc2c(NC(=O)Cc3ccccc3)cccc2C1=O	?	.	15µM	?	.	?
